According to the supplement of paper PMC10338343:
± gives the standard deviation.

Assays:
[1] = test system: MILI (PIWIL2) piRISC loaded with piRNA #1 (26 nt); test: pre-steady-state target cleavage rate (min^-1); guide: piRNA #1 5'p-UGAGGUAGUAGGUUGUAUAGUAUCCA; higher = faster piRNA-guided slicing of the target; conditions: auxiliary factor: 500 nM mouse GTSF1
How it was run: (§1)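 Cleave-'n-Seq reactions paired 0.1 nM transcribed, DNA-blocked target RNA library with 1 nM active affinity-purified piRISC holding one synthetic guide, plus or minus 500 nM GTSF1 partner protein, in HEPES–potassium acetate buffer at 33 °C for 0–8 or 0–960 min. After sequencing of uncleaved targets and normalisation to depth and weakly complementary targets, the pre-steady-state cleavage rate was taken from a burst-and-steady-state fit. Three trials were pooled, and k3 was capped at 0.0001 min^-1.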

[2] = test system: EfPiwi piRISC loaded with piRNA #1 (26 nt); test: pre-steady-state target cleavage rate (min^-1); auxiliary factor: 500 nM Ephydatia muelleri Gtsf1; guide: piRNA #1 5'p-UGAGGUAGUAGGUUGUAUAGUAUCCA; MIWI and MILI are mouse PIWI proteins and EfPiwi is from a freshwater sponge; tags in brackets are library labels; higher = faster piRNA-guided slicing of the target
How it was run: as §1

| Sequence | pre-steady-state target cleavage rate [1] | pre-steady-state target cleavage rate [2] |
| --- | --- | --- |
| GGAGACGAUACUAUACAACCAUCUACCUCA | 0.00466 ± 0.003 | 0.00359 ± 0.001 |
| GGAGACCUUACUAUACCAACCUACUACCUCA | 0.00685 ± 0.0036 | 0.00457 ± 0.0029 |
| GGAGAGGAUACUUUACAUCCUACUACCUCA | 0.253 ± 0.016 | 0.00455 ± 0.0027 |
| GGAGUGGUUACUAUACAACCUACUACCUCA | 0.186 ± 0.0089 | 0.00957 ± 0.004 |
| GGAGAGCUAACUAUACAACCUACUACCUCA | 0.137 ± 0.018 | 0.00909 ± 0.0042 |
| GGAGUGGAUACUAAACAACGUACUACCUCA | 0.0219 ± 0.0031 | 0.00304 ± 0.0013 |
| GGAGACCUAUGAACACAACCUACUACCUCA | 0.0162 ± 0.0041 | 0.00896 ± 0.0044 |
| GGAGUGGAUACUAAACAAGCUACUACCUCA | 0.211 ± 0.013 | 0.00401 ± 0.0019 |
| GGAGAGGAUACUAUACAACCUACUACUCUCA | 0.123 ± 0.015 | 0.00775 ± 0.0031 |
| GGAGUGGUUACUAUACAACCUACUUCCUCA | 0.0036 ± 0.002 | 0.0027 ± 0.0013 |
| GGAGACGAUACUAUACAACCUACUACCUA | 0.151 ± 0.018 | 0.104 ± 0.038 |
| GGAGACGAUACUAUACAUCCUACAACCUCA | 0.287 ± 0.022 | 0.00566 ± 0.0028 |
| GGAGAGGAUACUAUUCAACGUACUACCUCA | 0.0162 ± 0.0029 | 0.00415 ± 0.0012 |
| GGAGACCUAACUAUACAACCUACAUCCUCA | 0.0364 ± 0.013 | 0.00597 ± 0.0051 |
| GGAGACCAUACUAUACAACCUAGAUCCUCA | 0.0232 ± 0.0082 | 0.00423 ± 0.0039 |
| GGAGACCAUACUAUACAACCUACUAGCUGA | 0.0115 ± 0.0056 | 0.00669 ± 0.0037 |
| GGAGAGGAUUCUAUACAACCUACUACCUCA | 0.179 ± 0.011 | 0.0066 ± 0.0039 |
| GGAGACGAUCACUAUACAACCUACUACCUCA | 0.131 ± 0.019 | 0.0768 ± 0.029 |
| GGAGACGAUACUAUACAACCUACUUGCUCA | 0.155 ± 0.052 | 0.00371 ± 0.0014 |
| GGAGUGGAUACUAUACAACCUACUACCCUCA | 0.104 ± 0.013 | 0.00587 ± 0.002 |

| Sequence | pre-steady-state target cleavage rate [1] | pre-steady-state target cleavage rate [2] |
| --- | --- | --- |
| GGAGAGGAUACUAUACAACCUGACUACCUCA | 0.00367 ± 0.0024 | 0.00442 ± 0.0022 |
| GGAGAGGAUACUUAUACAACCUACUACCUCA | 0.127 ± 0.012 | 0.112 ± 0.045 |
| GGAGACCAUACUAUACACCCUACUACCUCA | 0.0841 ± 0.016 | 0.00656 ± 0.0021 |
| GGAGACCUAAGAAUACAACCUACUACCUCA | 0.0112 ± 0.0044 | 0.00727 ± 0.0035 |
| GGAGACCUAACUAUACAACCUACUACUCUCA | 0.208 ± 0.028 | 0.00491 ± 0.0044 |
| GGAGACCUUACUAUCCAACCUACUACCUCA | 0.17 ± 0.018 | 0.0791 ± 0.034 |
| GGAGAGGAUACUAUACUACCUACUACCUCA | 0.173 ± 0.011 | 0.00925 ± 0.0043 |
| GGAGAGGAUACUAUACAUCCUACUACGUCA | 0.00995 ± 0.003 | 0.00405 ± 0.0018 |
| GGAGACGAUACUUUACAACCUACUUCCUCA | 0.019 ± 0.0078 | 0.00221 ± 0.002 |
| GGAGAGGGUACUAUACAACCUACUACCUCA | 0.145 ± 0.013 | 0.0162 ± 0.0072 |
| GGAGACGAUACUAUACAACCCACUACCUCA | 0.0178 ± 0.0039 | 0.00638 ± 0.0022 |
| GGAGUGGAUACUAUACAACCCACUACCUCA | 0.0174 ± 0.0024 | 0.00487 ± 0.0019 |
| GGAGACGAUACUAUACAACCUACCACCUCA | 0.122 ± 0.018 | 0.00631 ± 0.0033 |
| GGAGACCAUCCUAUACAACCUACUACCUCA | 0.16 ± 0.03 | 0.01 ± 0.006 |
| GGAGACGAUACAAUACAACCUUCUACCUCA | 0.0137 ± 0.0038 | 0.00327 ± 0.0022 |
| GGAGACGAUACUAUACAACCUACUACCUCU [g2:g24:cont:t1U] | 0.24 ± 0.019 | 1.35 ± 0.49 |
| GGAGAGGAUACUAUACAACCUACUAACUCA | 0.0462 ± 0.014 | 0.00561 ± 0.0029 |
| GGAGACCUUACUAUGACAACCUACUACCUCA | 0.179 ± 0.018 | 0.00456 ± 0.0042 |
| GGAGAGGAUACUAUACAACCUACGUACCUCA | 0.0773 ± 0.012 | 0.00321 ± 0.0014 |
| GGAGACCUAAGUAAACAACCUACUACCUCA | 0.0128 ± 0.0033 | 0.00575 ± 0.004 |

| Sequence | pre-steady-state target cleavage rate [1] | pre-steady-state target cleavage rate [2] |
| --- | --- | --- |
| GGAGACGAUACUAUACAACCUACUACCCA | 0.107 ± 0.024 | 0.00543 ± 0.0019 |
| GGAGAGGAAACUAAACAACCUACUACCUCA | 0.229 ± 0.03 | 0.00466 ± 0.0036 |
| GGAGUGGAUACAAUACAACCUUCUACCUCA | 0.0111 ± 0.0024 | 0.00456 ± 0.0022 |
| GGAGACCUUACUAGACAACCUACUACCUCA | 0.155 ± 0.015 | 0.0104 ± 0.0051 |
| GGAGUGGAUACUAUACAACGUUCUACCUCA | 0.00599 ± 0.0017 | 0.00461 ± 0.0022 |
| GGAGUGGAUACUAUACAACCUACUACCUUCA | 0.128 ± 0.01 | 0.168 ± 0.061 |
| GGAGACCAAACUAUACAACCUACUAGCUCA | 0.0778 ± 0.029 | 0.00453 ± 0.0034 |
| GGAGACGAAACUAUACAACCUACUUCCUCA | 0.0627 ± 0.022 | 0.00318 ± 0.0023 |
| GGAGACCAUACUAUACAAGCUACUACGUCA | 0.139 ± 0.022 | 0.00359 ± 0.0023 |
| GGAGAGGAUACUUUACAACCUACUUCCUCA | 0.00524 ± 0.0027 | 0.00239 ± 0.0024 |
| GGAGUAGGAUACUAUACAACCUACUACCUCA | 0.145 ± 0.016 | 0.0546 ± 0.019 |
| GGAGACCAAACAAUACAACCUACUACCUCA | 0.0678 ± 0.024 | 0.00594 ± 0.0054 |
| GGAGUGGAUACUUUACAACCUUCUACCUCA | 0.0065 ± 0.0017 | 0.00301 ± 0.0026 |
| GGAGACCUAUGAAUACAACCUACUACCUCA [g2:g18:cont:t1A] | 0.00878 ± 0.0033 | 0.00706 ± 0.0032 |
| GGAGACCAUACUAUACAACCAACUACGUCA | 0.00313 ± 0.003 | 0.00504 ± 0.004 |
| GGAGACGAUUCUAUACAACCUACUAGCUCA | 0.12 ± 0.013 | 0.00278 ± 0.0019 |
| GGAGUGGACACUAUACAACCUACUACCUCA | 0.241 ± 0.025 | 0.115 ± 0.041 |
| GGAGAGGAUACUAUACAACGUACUACGUCA | 0.0115 ± 0.0029 | 0.00349 ± 0.0018 |
| GGAGUGGAUAUCUAUACAACCUACUACCUCA | 0.0708 ± 0.0091 | 0.00883 ± 0.0052 |
| GGAGACGAUUCUAUACAACCUACUUCCUCA | 0.0941 ± 0.016 | 0.00271 ± 0.0022 |
